Data reported in the supplement of paper PMC10849652.
The full data set covers some 7,900 targets. This sample favours those with a hit. About 0.6% of all pairs of compound and target were hits. Values without a mark were called inactive.

Columns and labels:
Assay in all cases: log2 fold change, soluble protein after heating vs DMSO (PISA); higher = thermal stabilisation; K562 cells, 10 uM, 30 min; active = over 0.2 and 3.5 SD of the protein, either way, in both replicates (recomputed)
[1] = compound: CN1CCN(CCOc2cc(OC3CCOCC3)c3c(Nc4c(Cl)ccc5c4OCO5)ncnc3c2)CC1 [saracatinib]
Procedure, shortened: (§1)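 For each measurement, 10 μM compound was applied for 30 min to K562 cells at 2×10^6 cells/mL. Aliquots were heated for 3 min across 48°C-58°C, pooled, and extracted in PBS with 0.5% NP-40 at 4°C; the supernatant after 21,000xg for 90 min was soluble protein. This was quantified by TMTpro 16plex LC-MS/MS with channel sums equalised, and thermal stability was reported relative to control samples from duplicates, on a log2 fold-change scale.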

[2] = compound: CN1CCN(c2nc(C3=C(c4c[nH]c5ccccc45)C(=O)NC3=O)c3ccccc3n2)CC1 [sotrastaurin]
Procedure, shortened: as §1

[3] = compound: CN1CC[C@H](c2c(O)cc(O)c3c(=O)cc(-c4ccccc4Cl)oc23)[C@H](O)C1 [alvocidib]
Procedure, shortened: as §1

[4] = compound: CN1CCc2c(c3ccccc3n2Cc2ccc(C(=O)NO)cc2)C1 [Tubastatin A]
Procedure, shortened: as §1

[5] = compound: CNC(=O)C1=CC=CC=C1NC2=NC(=NC=C2Cl)NC3=C(C=C(C=C3)N4CCOCC4)OC
Procedure, shortened: as §1

[6] = compound: CNC(=O)c1ccc(Nc2ncc(C(F)(F)F)c(NCc3nccnc3N(C)S(C)(=O)=O)n2)cc1 [defactinib]
Procedure, shortened: as §1

[7] = compound: CNCc1ccc(-c2[nH]c3cc(F)cc4c3c2CCNC4=O)cc1 [rucaparib]
Procedure, shortened: as §1

[8] = compound: CNc1nc(-c2ccc3c(N)n[nH]c3c2)cc(N2C[C@@H](C(=O)NC3CCCCC3)CC[C@H]2C)n1
Procedure, shortened: as §1

[9] = compound: COC(=O)N[C@@H](C)CNc1nccc(-c2cn(C(C)C)nc2-c2cc(Cl)cc(NS(C)(=O)=O)c2F)n1 [encorafenib]
Procedure, shortened: as §1

[10] = compound: COC(=O)[C@H](CCSC)NC(=O)C1=C(C=C(C=C1)NC[C@H](CS)N)C2=CC=CC=C2
Procedure, shortened: as §1

Sequence of UniProt Q9NYV4 (Q9NYV4 whole entry, looked up): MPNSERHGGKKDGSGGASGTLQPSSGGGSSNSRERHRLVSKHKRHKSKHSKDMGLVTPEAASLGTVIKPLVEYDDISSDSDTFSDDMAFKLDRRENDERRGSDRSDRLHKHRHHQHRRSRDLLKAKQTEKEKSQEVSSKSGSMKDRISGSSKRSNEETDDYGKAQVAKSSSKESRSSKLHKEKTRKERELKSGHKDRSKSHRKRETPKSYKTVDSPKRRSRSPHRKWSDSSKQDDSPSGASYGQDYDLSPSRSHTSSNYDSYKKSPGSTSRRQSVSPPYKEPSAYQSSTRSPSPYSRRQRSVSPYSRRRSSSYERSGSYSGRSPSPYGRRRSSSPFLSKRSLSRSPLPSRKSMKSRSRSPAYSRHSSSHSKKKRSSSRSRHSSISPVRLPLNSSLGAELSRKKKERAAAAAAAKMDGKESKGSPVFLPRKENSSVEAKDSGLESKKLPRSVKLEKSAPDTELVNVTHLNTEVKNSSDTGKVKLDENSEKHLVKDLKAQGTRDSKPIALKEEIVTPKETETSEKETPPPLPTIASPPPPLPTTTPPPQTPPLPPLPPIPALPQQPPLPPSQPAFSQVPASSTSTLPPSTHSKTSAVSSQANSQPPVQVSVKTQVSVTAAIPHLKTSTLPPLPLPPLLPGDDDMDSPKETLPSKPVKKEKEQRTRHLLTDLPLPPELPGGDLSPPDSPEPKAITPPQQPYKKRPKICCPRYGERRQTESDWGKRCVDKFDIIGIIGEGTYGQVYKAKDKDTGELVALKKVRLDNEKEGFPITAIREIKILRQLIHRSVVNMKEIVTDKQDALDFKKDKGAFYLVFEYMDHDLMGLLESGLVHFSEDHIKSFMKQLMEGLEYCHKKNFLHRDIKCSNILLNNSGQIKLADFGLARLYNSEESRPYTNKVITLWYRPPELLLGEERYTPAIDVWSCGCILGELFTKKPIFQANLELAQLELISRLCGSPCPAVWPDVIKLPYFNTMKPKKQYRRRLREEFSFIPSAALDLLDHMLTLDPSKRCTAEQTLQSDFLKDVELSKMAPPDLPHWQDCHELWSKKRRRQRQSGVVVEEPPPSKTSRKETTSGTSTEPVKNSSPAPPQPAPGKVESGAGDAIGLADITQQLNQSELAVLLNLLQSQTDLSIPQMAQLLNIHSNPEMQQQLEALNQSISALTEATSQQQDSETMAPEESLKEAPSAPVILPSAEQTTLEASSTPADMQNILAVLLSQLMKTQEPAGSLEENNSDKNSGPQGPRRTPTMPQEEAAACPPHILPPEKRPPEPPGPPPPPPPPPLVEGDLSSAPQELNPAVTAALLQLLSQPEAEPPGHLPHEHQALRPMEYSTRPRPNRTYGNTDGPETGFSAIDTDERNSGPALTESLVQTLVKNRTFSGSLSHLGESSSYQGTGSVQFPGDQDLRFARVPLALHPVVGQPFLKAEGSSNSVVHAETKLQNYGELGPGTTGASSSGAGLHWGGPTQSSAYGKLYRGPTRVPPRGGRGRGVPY
Sequence of UniProt Q9UKF6 (Q9UKF6 whole entry, looked up): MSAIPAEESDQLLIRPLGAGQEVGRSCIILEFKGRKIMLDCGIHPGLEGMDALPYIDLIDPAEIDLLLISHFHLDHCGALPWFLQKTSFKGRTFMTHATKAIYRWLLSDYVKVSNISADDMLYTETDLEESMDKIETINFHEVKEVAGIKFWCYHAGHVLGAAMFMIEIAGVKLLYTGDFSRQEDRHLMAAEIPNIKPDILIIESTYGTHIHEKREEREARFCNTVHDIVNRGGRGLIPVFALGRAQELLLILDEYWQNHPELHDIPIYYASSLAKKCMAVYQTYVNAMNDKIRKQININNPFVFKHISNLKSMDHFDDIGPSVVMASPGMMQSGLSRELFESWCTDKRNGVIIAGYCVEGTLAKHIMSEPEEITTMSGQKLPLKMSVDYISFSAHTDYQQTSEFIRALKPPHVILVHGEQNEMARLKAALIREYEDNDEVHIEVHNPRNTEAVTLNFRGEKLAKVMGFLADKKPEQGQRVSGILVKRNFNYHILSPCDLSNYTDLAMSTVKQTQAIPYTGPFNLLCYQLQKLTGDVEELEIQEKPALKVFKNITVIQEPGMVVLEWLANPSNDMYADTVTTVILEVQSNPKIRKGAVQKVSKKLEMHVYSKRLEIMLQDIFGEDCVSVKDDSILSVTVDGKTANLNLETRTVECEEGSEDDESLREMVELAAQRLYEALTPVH
Sequence of UniProt O75794 (O75794 whole entry, looked up): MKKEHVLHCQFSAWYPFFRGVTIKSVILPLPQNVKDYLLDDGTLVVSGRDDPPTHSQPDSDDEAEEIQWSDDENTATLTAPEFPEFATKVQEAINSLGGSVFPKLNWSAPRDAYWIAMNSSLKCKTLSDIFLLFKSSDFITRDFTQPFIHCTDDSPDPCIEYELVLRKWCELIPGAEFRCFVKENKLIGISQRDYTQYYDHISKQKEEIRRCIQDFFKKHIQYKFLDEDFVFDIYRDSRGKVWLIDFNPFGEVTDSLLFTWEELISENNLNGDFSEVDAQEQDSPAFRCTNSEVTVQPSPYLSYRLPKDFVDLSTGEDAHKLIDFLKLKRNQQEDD
Sequence of UniProt Q96CF2 (Q96CF2 whole entry, looked up): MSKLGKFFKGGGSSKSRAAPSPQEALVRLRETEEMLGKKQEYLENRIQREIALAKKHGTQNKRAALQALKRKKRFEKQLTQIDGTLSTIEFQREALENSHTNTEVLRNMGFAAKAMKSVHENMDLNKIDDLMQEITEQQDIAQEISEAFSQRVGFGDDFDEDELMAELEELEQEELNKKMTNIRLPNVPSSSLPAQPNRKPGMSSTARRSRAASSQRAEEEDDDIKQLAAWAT
Sequence of UniProt P60033 (P60033 whole entry, looked up): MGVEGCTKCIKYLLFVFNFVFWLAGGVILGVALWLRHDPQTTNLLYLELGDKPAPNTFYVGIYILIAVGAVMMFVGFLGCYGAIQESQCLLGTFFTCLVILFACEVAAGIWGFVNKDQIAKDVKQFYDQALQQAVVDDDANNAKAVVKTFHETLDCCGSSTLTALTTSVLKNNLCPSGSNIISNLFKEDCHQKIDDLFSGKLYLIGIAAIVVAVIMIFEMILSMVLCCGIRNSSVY
Sequence of UniProt P06493 (P06493 whole entry, looked up): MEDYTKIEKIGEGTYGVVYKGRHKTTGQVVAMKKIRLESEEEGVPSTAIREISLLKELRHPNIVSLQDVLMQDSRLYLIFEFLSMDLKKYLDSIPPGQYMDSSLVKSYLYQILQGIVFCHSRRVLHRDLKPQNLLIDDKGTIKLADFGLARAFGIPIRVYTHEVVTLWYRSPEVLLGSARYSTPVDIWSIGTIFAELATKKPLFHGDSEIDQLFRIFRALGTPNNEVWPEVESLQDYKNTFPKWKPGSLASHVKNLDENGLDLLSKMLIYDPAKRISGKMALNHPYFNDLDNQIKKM
Sequence of UniProt O15182 (O15182 whole entry, looked up): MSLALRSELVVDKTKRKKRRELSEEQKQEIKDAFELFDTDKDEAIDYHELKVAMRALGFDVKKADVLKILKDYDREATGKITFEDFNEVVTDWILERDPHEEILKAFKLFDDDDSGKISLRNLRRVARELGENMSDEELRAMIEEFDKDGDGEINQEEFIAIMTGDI
Sequence of UniProt Q7L3B6 (Q7L3B6 whole entry, looked up): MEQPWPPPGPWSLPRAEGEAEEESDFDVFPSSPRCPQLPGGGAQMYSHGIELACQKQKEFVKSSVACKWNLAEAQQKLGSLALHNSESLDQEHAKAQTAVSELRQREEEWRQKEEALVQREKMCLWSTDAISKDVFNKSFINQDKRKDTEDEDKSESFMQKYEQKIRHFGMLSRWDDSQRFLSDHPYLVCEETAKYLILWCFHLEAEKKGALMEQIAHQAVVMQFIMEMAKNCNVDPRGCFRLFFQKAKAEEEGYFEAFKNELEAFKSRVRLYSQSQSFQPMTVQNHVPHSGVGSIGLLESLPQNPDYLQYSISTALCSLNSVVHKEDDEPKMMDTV
Sequence of UniProt P48509 (P48509 whole entry, looked up): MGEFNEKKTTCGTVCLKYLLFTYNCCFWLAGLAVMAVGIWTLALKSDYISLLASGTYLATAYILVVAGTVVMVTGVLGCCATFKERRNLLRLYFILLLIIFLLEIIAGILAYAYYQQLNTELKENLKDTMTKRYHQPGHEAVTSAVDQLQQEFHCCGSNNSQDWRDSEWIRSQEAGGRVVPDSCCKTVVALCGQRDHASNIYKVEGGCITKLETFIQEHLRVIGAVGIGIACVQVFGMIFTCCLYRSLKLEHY
Sequence of UniProt Q9Y2V0 (Q9Y2V0 whole entry, looked up): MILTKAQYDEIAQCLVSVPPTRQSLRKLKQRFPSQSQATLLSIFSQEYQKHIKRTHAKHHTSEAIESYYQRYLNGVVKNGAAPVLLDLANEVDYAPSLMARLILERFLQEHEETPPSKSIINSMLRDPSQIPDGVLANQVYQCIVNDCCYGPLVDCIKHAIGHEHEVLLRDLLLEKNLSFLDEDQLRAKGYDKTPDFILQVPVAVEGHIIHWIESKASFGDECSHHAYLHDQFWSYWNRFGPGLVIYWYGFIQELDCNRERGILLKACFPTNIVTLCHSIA
Sequence of UniProt P19397 (P19397 whole entry, looked up): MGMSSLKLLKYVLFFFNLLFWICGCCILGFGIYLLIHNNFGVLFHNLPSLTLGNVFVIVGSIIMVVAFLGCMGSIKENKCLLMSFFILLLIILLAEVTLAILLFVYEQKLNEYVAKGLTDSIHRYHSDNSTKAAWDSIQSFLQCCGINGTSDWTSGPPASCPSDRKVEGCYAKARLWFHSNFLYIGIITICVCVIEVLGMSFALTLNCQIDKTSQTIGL
Sequence of UniProt Q96G23 (Q96G23 whole entry, looked up): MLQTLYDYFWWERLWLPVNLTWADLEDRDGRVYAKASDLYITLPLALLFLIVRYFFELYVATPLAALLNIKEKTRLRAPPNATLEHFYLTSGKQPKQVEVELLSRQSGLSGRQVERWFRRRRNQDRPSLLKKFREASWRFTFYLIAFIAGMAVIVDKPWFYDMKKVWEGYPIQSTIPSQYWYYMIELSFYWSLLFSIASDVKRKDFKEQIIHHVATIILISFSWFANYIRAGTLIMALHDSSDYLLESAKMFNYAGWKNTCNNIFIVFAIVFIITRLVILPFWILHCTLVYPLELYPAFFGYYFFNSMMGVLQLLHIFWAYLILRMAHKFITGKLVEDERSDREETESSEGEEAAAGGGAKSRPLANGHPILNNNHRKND

CDK1 (UniProt P06493) was tested, and the log2 fold change [1] was 0.007, the log2 fold change [2] was -0.045 and the log2 fold change [3] was -0.063. The log2 fold change [4] was 0.018, the log2 fold change [5] was -0.043 and the log2 fold change [6] was -0.118. It also gave a log2 fold change [7] of 0.013, a log2 fold change [8] of 0.01 and a log2 fold change [9] of -0.01. For the same target, the log2 fold change [10] was 0.003.

In the case of CD81 (UniProt P60033), the log2 fold change [1] is reported as 0.163, the log2 fold change [2] is reported as 0.103 and the log2 fold change [3] is reported as 0. For the same target, the log2 fold change [4] was -0.064, the log2 fold change [5] was -0.029 and the log2 fold change [6] was -0.053. For the same target, the log2 fold change [7] was -0.152, the log2 fold change [8] was 0.207 and the log2 fold change [9] was 0.199. The log2 fold change [10] was 0.

For CD151 (UniProt P48509), the log2 fold change [1] was 0.045, the log2 fold change [2] was 0.116 and the log2 fold change [3] was -0.049. The log2 fold change [4] was -0.012, the log2 fold change [5] was 0.092 and the log2 fold change [6] was -0.065. It also gave a log2 fold change [7] of -0.097, a log2 fold change [8] of 0.03 and a log2 fold change [9] of 0.031. It also gave a log2 fold change [10] of 0.001.

In the case of CERS2 (UniProt Q96G23), the log2 fold change [1] is reported as 0.012, the log2 fold change [2] is reported as -0.033 and the log2 fold change [3] is reported as -0.018. For the same target, the log2 fold change [4] was -0.056, the log2 fold change [5] was -0.121 and the log2 fold change [6] was -0.001. For the same target, the log2 fold change [7] was 0.002, the log2 fold change [8] was -0.048 and the log2 fold change [9] was 0.017. The log2 fold change [10] was 0.03.

For CD53 (UniProt P19397), the log2 fold change [1] was -0.22, the log2 fold change [2] was 0.087 and the log2 fold change [3] was -0.06. The log2 fold change [4] was 0.009, the log2 fold change [5] was -0.21 and the log2 fold change [6] was -0.069. The log2 fold change [7] was -0.032, the log2 fold change [8] was 0.125 and the log2 fold change [9] was -0.006. It also gave a log2 fold change [10] of 0.051.

In the case of CPQ (UniProt Q9Y646), the log2 fold change [1] is reported as 0.039, the log2 fold change [2] is reported as -0.012 and the log2 fold change [3] is reported as 0.045. The log2 fold change [4] was 0.02, the log2 fold change [5] was -0.049 and the log2 fold change [6] was -0.035. For the same target, the log2 fold change [7] was -0.042, the log2 fold change [8] was -0.031 and the log2 fold change [9] was 0.008. It also gave a log2 fold change [10] of 0.006.

CDC42EP1 (UniProt Q00587) showed a log2 fold change [1] of -0.017, a log2 fold change [2] of 0.025 and a log2 fold change [3] of -0.146. It also gave a log2 fold change [4] of 0.001, a log2 fold change [5] of -0.303 and a log2 fold change [6] of -0.144. For the same target, the log2 fold change [7] was -0.002, the log2 fold change [8] was 0.016 and the log2 fold change [9] was -0.017. The log2 fold change [10] was 0.007.

CDC37L1 (UniProt Q7L3B6) gave a log2 fold change [1] of -0.003, a log2 fold change [2] of 0.021 and a log2 fold change [3] of -0.093. The log2 fold change [4] was -0.308 (active), the log2 fold change [5] was 0.002 and the log2 fold change [6] was 0.059. For the same target, the log2 fold change [7] was -0.058, the log2 fold change [8] was -0.013 and the log2 fold change [9] was 0.005. It also gave a log2 fold change [10] of 0.018.

With COCH (UniProt O43405) the log2 fold change [1] was 0.126, the log2 fold change [2] was 0.01 and the log2 fold change [3] was 0.029. The log2 fold change [4] was -0.036, the log2 fold change [5] was 0.031 and the log2 fold change [6] was 0.1. The log2 fold change [7] was 0.011, the log2 fold change [8] was -0.139 and the log2 fold change [9] was -0.074. For the same target, the log2 fold change [10] was 0.05.

In the case of C15orf41 (UniProt Q9Y2V0), the log2 fold change [1] is reported as 0.009, the log2 fold change [2] is reported as 0.042 and the log2 fold change [3] is reported as -0.042. It also gave a log2 fold change [4] of 0.011, a log2 fold change [5] of -0.137 and a log2 fold change [6] of -0.008. The log2 fold change [7] was 0.081, the log2 fold change [8] was -0.017 and the log2 fold change [9] was 0.01. The log2 fold change [10] was 0.079.

CDC123 (UniProt O75794) showed a log2 fold change [1] of -0.039, a log2 fold change [2] of 0.073 and a log2 fold change [3] of -0.033. For the same target, the log2 fold change [4] was 0.075, the log2 fold change [5] was -0.043 and the log2 fold change [6] was 0.008. The log2 fold change [7] was -0.017, the log2 fold change [8] was -0.041 and the log2 fold change [9] was 0.052. It also gave a log2 fold change [10] of -0.032.

CPSF3 (UniProt Q9UKF6) was tested, and the log2 fold change [1] was 0.009, the log2 fold change [2] was -0.086 and the log2 fold change [3] was -0.052. The log2 fold change [4] was 0.04, the log2 fold change [5] was 0.07 and the log2 fold change [6] was -0.098. It also gave a log2 fold change [7] of -0.011, a log2 fold change [8] of -0.049 and a log2 fold change [9] of 0.03. It also gave a log2 fold change [10] of -0.009.

In the case of CDK12 (UniProt Q9NYV4), the log2 fold change [1] is reported as -0.113, the log2 fold change [2] is reported as -0.406 and the log2 fold change [3] is reported as 0.122. The log2 fold change [4] was 0.165, the log2 fold change [5] was -0.309 and the log2 fold change [6] was -0.052. It also gave a log2 fold change [7] of 0.072, a log2 fold change [8] of 0.003 and a log2 fold change [9] of 0.09. The log2 fold change [10] was 0.157.

For CHMP4C (UniProt Q96CF2), the log2 fold change [1] was 0, the log2 fold change [2] was 0.042 and the log2 fold change [3] was 0.02. For the same target, the log2 fold change [4] was -0.009, the log2 fold change [5] was -0.173 and the log2 fold change [6] was -0.047. It also gave a log2 fold change [7] of -0.032, a log2 fold change [8] of -0.138 and a log2 fold change [9] of -0.097. The log2 fold change [10] was 0.007.

CETN3 (UniProt O15182) gave a log2 fold change [1] of -0.027, a log2 fold change [2] of -0.022 and a log2 fold change [3] of 0.013. For the same target, the log2 fold change [4] was 0.015, the log2 fold change [5] was 0.128 and the log2 fold change [6] was -0.008. For the same target, the log2 fold change [7] was -0.006, the log2 fold change [8] was -0.003 and the log2 fold change [9] was -0.021. For the same target, the log2 fold change [10] was 0.082.
